From PubChem BioAssay (NCATS)
Inconclusive results are not listed. The source made the active and inactive calls. The call rests on the fitted dose curve; in most records, active means well fitted inhibition curve with a large enough effect; inconclusive means small, poorly fitted or top-dose-only effect, or effect the other way; inactive means flat fitted curve, though single readings scatter.

Assay: qHTS for Inhibitors of Plasmodium falciparum (CP250) proliferation (AID 504320)
Details: P. falciparum CP250 in erythrocytes, SYBR Green DNA, 72 h; series mostly up to 6.7 µM; activity change, negative = inhibition: at the top concentration
How it was run: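 Parasite growth measured as SYBR Green DNA fluorescence (ex 485, em 535 nm) after overnight lysis following 72 h culture at 37 °C, 0.3% parasitemia, 2.5% hematocrit. Values normalized against DMSO and 0.29 uM artemisinin controls, with plate-stack correction.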

Activity change, negative = inhibition, inactive:
COc1ccc2c(c1)[C@H](C=Cc1ccccc1)[C@@H]([C@H](O)CO)O2 -0.851%
CC=CC(=O)C[C@H]1CC[C@@H](C)[C@@H](CCO)O1 -0.485%
CC(CCN1CCCCc2nc(C)c(C)cc21)=NO[C@H](C)c1cn([C@H](CO)Cc2ccccc2)nn1 2.95%
CC1(C)OCC([C@H](O)C2=CCCCC2=O)CO1 -3.78%
C=CC[C@@]1(c2ccc(OC)cc2)Oc2ccccc2C2=NCCN=C21 -0.422%
C[C@H]1[C@@H](C(=O)N2CCCC2)CC(=O)C(=NOCc2ccccc2)C[C@H]1c1ccccc1 -1.6%
CCC12C=C(C=Cc3ccccc3)C(CC)(C1)C(c1ccccc1)CC2=O (stereo not given) 1.01%
C[C@H](NC(=O)N1CCc2nc(-c3ccccc3)c3c(c2C1)CO[C@@H](C)C3)c1ccccc1 2.68%
COC(=O)C(=Cc1cc(Br)c(OC)c(Br)c1)C(=O)OC 3.69%
COC(=O)CC=C[C@@H](C)[C@@H](C=NOC[C@@H](O)COCc1ccco1)NS(=O)(=O)c1ccc(C)cc1 -14.2%
COC1=C[C@H](C(=O)NC2CCN(Cc3ccccc3)CC2)[C@@]2(C)Cc3ccccc3[C@@H]2CC1=O 1.85%
CC(C)OC(=O)[C@H](C)NC(=O)N1CCc2nc(-c3ccccc3)c3c(c2C1)CO[C@@H](C)C3 -2.59%
C=CCN1C(=O)CC[C@@]23C1=NC(C(=O)OC)=C(C(=O)OC)[C@@H]2N(CC#CC)c1ccccc13 4.42%
COc1ccc(C=CNC(=O)c2ccc(OC)cc2)cc1 -11.5%

Potency, inactive:
COc1ccc(-c2nc3c(c4c2C[C@H](c2ccccc2)OC4)CN(C(=O)C2CC2)CC3)c(C)c1
